# Measured values as given in PubChem BioAssay (NCATS).
# Records with an inconclusive call do not appear. Unmarked numbers belong to inactive results. Activity calls are given as the source filed them. The call rests on the fitted dose curve; in most records, active means well fitted activation curve with a large enough effect; inconclusive means small, poorly fitted or top-dose-only effect; inactive means no such curve, though single readings can be large or run the other way.
# Target: Cellular tumor antigen p53 (Homo sapiens) (UniProt P04637)
# Test: Primary qHTS for small molecule compounds that upregulate eGFP-tagged delta133p53alpha (in N-terminal) cells. (AID 2060322); further: nearly all actives have a fitted effect of over 75% in size;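 on activation: series mostly up to about 56 µM; 0% = DMSO vehicle and 100% = reference activator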
# Settings: NCI-H358 eGFP-delta133p53alpha fluorescence, 24 h; activation: hits give high values
# Procedure, shortened: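 NCI-H358 cells pre-induced 24 h with 10 ng/ml doxycycline to express N-terminal eGFP-delta133p53alpha, then dosed 24 h at 37C without doxycycline; fixed, Hoechst-stained, GFP intensity by laser scanning cytometry, normalized to DMSO (0%) and 57.5 uM 5-azacytidine (100%).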
# Potency means the concentration at half of the fitted maximal effect.
# Chain of Cellular tumor antigen p53 (Homo sapiens) (P04637 whole entry, looked up): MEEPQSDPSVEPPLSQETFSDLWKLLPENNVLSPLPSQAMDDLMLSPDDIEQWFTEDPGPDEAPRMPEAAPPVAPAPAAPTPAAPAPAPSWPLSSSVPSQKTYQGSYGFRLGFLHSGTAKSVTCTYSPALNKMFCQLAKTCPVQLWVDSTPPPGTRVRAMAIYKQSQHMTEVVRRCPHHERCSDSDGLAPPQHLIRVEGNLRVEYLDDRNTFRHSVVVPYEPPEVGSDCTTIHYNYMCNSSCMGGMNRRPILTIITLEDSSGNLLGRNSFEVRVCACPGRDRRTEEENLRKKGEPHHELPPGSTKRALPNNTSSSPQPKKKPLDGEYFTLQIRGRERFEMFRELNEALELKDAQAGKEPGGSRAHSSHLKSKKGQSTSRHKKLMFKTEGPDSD
SMILES,activation [%],Potency
Oc1cn2c(n1)Nc1ccc(Cl)c(Cl)c1C2,-8.37,
CCC[C@@H]1C[C@@H](C(=O)N[C@@H]([C@H]2O[C@H](SC)[C@H](O)[C@@H](O)[C@H]2O)[C@@H](C)O)N(C)C1,-5.08,
COC(=O)c1cc(Cl)ccc1OC,2.51,
NC(=O)Cc1cccc(C(=O)c2ccccc2)c1N,9.6,
CC(C)(Oc1ccc(Cl)cc1)C(=O)O,-18.4,
Nc1nc2ccc(Cl)cc2c2nc(-c3ccco3)nn12,,1.69 µM (active)
CC(C(=O)O)c1ccc(C(=O)c2cccs2)cc1 (stereo not drawn),9.21,
COc1ccccc1OCC(O)CO (stereo not drawn),-10.9,
CCCC(=O)c1cc(O)c(O)cc1O,-37.9,
C#C[C@]1(O)CC[C@H]2[C@H]3CCc4cc(OC)ccc4[C@H]3CC[C@@]21C,-30,
c1ccc2occc2c1,-5.08,
CCOC(=O)[C@H]1O[C@H]1C(=O)N[C@@H](CC(C)C)C(=O)NCCC(C)C,17.3,
Cc1ccc(C(=O)c2ccc(CC(=O)O)n2C)cc1,14.1,
OCc1ccccc1O[C@@H]1O[C@H](CO)[C@H](O)[C@H](O)[C@H]1O,15.8,
COc1cc(NS(=O)(=O)c2ccc(N)cc2)ncn1,-5.86,
COc1cc(NC(C)CCCN)c2ncccc2c1 (stereo not drawn),,24.6 µM (active)
Cc1[nH]c(C=C2C(=O)Nc3ccccc32)c(C)c1CCC(=O)O,,24.3 µM (active)
CN(C)CCCSc1ccccc1NC(=O)/C=C/c1ccccc1,-10,
